What all share (experiment): yeast three-hybrid, YBZ-1, SC-Leu-His + 0.5 mM 3-AT, 4 days
What all share (settings): tags: N-Gal4 AD-HA kept; label: inside an RPR1-promoter hybrid RNA with tandem MS2 sites; ssRNA

The target of assay [1] is T1, PUM1 PUF domain R6-VWR (Homo sapiens, UniProt Q14671 828-1176, N1043V;Y1044W;Q1047R).
T1 sequence: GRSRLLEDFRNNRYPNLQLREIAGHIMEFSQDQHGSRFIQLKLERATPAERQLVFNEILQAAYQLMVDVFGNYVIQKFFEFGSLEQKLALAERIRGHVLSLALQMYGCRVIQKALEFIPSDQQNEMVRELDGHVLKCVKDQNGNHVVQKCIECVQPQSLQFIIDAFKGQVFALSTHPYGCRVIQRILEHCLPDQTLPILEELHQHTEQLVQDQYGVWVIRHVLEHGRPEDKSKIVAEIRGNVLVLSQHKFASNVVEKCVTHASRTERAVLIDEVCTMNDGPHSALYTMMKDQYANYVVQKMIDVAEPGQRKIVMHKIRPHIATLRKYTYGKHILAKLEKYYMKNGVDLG
A digest of the protocol:
(§1)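 Sequencing with Illumina followed PCR amplification of the repeat regions from transformants grown four days on SC-Leu (input) or SC-Leu-His + 0.5 mM 3-AT (selection). The transformants were strain YBZ-1 with a LexA–MS2 coat fusion and a HIS3 reporter, carrying Pumilio-1 PUF domain libraries and matching RNA elements. The interaction score is the log change in variant frequency from input to selection, computed in log2 with a pseudocount of 1 for absent variants.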

Assay [2] deals with PUM1 PUF domain R5-FHM (Homo sapiens, UniProt Q14671 828-1176, C1007F;R1008H;Q1011M). In a few lines:
as §1

Assay [3] addresses T2, PUM1 PUF domain R6-MYR (Homo sapiens, UniProt Q14671 828-1176, N1043M;Q1047R).
T2 sequence: T1 sequence with V216M, W217Y
A digest of the protocol:
as §1

In assay [4] the target is PUM1 PUF domain R7-RVQ (Homo sapiens, UniProt Q14671 828-1176, S1079R;N1080V;E1083Q). In a few lines: as §1
Assay [5] concerns the target PUM1 PUF domain R5-HLK (Homo sapiens, UniProt Q14671 828-1176, C1007H;R1008L;Q1011K). A digest of the protocol: as §1
Assay [6] deals with PUM1 PUF domain R5-RAA (Homo sapiens, UniProt Q14671 828-1176, C1007R;R1008A;Q1011A). In a few lines:
as §1

The target in assay [7] is PUM1 PUF domain R5-NAG (Homo sapiens, UniProt Q14671 828-1176, C1007N;R1008A;Q1011G). In a few lines:
as §1

Assay [8] deals with PUM1 PUF domain R2-RRQ (Homo sapiens, UniProt Q14671 828-1176, N899R;Y900R). A digest of the protocol:
as §1

Assay [9] concerns the target PUM1 PUF domain R1-FGR (Homo sapiens, UniProt Q14671 828-1176, S863F;R864G;Q867R). A digest of the protocol: as §1
For assay [10], the target named is PUM1 PUF domain R8-HFR (Homo sapiens, UniProt Q14671 828-1176, N1122H;Y1123F;Q1126R). A digest of the protocol: as §1
The target of assay [11] is PUM1 PUF domain R4-SPT (Homo sapiens, UniProt Q14671 828-1176, N971S;H972P;Q975T). A digest of the protocol: as §1
The target of assay [12] is PUM1 PUF domain R3-FWA (Homo sapiens, UniProt Q14671 828-1176, C935F;R936W;Q939A). A digest of the protocol:
as §1

Assay [13] addresses PUM1 PUF domain R3-KRG (Homo sapiens, UniProt Q14671 828-1176, C935K;Q939G). In a few lines:
as §1

In assay [14] the target is PUM1 PUF domain R3-RGR (Homo sapiens, UniProt Q14671 828-1176, C935R;R936G;Q939R). In a few lines:
as §1

Assay [15] deals with PUM1 PUF domain R5-FRY (Homo sapiens, UniProt Q14671 828-1176, C1007F;Q1011Y). A digest of the protocol: as §1
Assay [16] has as its target PUM1 PUF domain R5-FHE (Homo sapiens, UniProt Q14671 828-1176, C1007F;R1008H;Q1011E). In a few lines: as §1
Assay [17] deals with PUM1 PUF domain R4-CYG (Homo sapiens, UniProt Q14671 828-1176, N971C;H972Y;Q975G). In a few lines:
as §1

Assay [18] deals with T3, PUM1 PUF domain R6-DWV (Homo sapiens, UniProt Q14671 828-1176, N1043D;Y1044W;Q1047V).
T3 sequence: T1 sequence with V216D, R220V
A digest of the protocol: as §1

The target in assay [19] is PUM1 PUF domain R3-YFA (Homo sapiens, UniProt Q14671 828-1176, C935Y;R936F;Q939A). A digest of the protocol: as §1
The target of assay [20] is PUM1 PUF domain R3-YRL (Homo sapiens, UniProt Q14671 828-1176, C935Y;Q939L). In a few lines: as §1

Changes are numbered by the printed parent chain.

PUM1 PUF domain R1-FGR, sequence (Q14671 828-1176 S863F/R864G/Q867R): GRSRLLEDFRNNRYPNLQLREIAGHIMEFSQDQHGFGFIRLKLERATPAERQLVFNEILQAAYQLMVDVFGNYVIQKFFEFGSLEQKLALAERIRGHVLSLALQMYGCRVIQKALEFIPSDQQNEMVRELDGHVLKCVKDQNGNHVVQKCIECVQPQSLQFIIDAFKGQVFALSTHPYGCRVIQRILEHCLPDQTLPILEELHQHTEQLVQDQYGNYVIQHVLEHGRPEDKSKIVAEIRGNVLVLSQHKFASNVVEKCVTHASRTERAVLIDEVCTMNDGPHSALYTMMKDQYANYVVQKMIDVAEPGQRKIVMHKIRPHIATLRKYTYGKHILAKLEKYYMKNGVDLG
PUM1 PUF domain R3-RGR, sequence (Q14671 828-1176 C935R/R936G/Q939R): as the sequence (Q14671 828-1176 S863F/R864G/Q867R) above, with F36S, G37R, R40Q, C108R, R109G, Q112R counted along it
PUM1 PUF domain R5-FRY, sequence (Q14671 828-1176 C1007F/Q1011Y): as the sequence (Q14671 828-1176 S863F/R864G/Q867R) above, with F36S, G37R, R40Q, C180F, Q184Y counted along it
PUM1 PUF domain R5-FHM, sequence (Q14671 828-1176 C1007F/R1008H/Q1011M): as the sequence (Q14671 828-1176 S863F/R864G/Q867R) above, with F36S, G37R, R40Q, C180F, R181H, Q184M counted along it
PUM1 PUF domain R5-FHE, sequence (Q14671 828-1176 C1007F/R1008H/Q1011E): as the sequence (Q14671 828-1176 S863F/R864G/Q867R) above, with F36S, G37R, R40Q, C180F, R181H, Q184E counted along it

For “GGCUAGAACUAGUGGAUCCCCCGGCGCCCGGCGGCUCGAGCCCGGGUAAGUGAAAAUAGUCUGCAUGCCGCCGGGCGCCAUGCCUGCAGGUCGACUCUAGAAAACAUG”, the binding signal in assay [1] was 3.34 log2 enrichment (interaction score).
Consider “GGCUAGAACUAGUGGAUCCCCCGGCGCCCGGCGGCUCGAGCCCGGGUAAGUGUGAAUAGUCUGCAUGCCGCCGGGCGCCAUGCCUGCAGGUCGACUCUAGAAAACAUG”, for which, in [2], the binding signal is 5.31 log2 enrichment (interaction score).
Consider “GGCUAGAACUAGUGGAUCCCCCGGCGCCCGGCGGCUCGAGCCCGGGUAAGUGCAAAUAGUCUGCAUGCCGCCGGGCGCCAUGCCUGCAGGUCGACUCUAGAAAACAUG”, for which the binding signal in assay [3] is 2.56 log2 enrichment (interaction score).
With “GGCUAGAACUAGUGGAUCCCCCGGCGCCCGGCGGCUCGAGCCCGGGUAAGUCUAAAUAGUCUGCAUGCCGCCGGGCGCCAUGCCUGCAGGUCGACUCUAGAAAACAUG”, the binding signal in [4] is 1.92 log2 enrichment (interaction score).
Turning to “GGCUAGAACUAGUGGAUCCCCCGGCGCCCGGCGGCUCGAGCCCGGGUAAGUGUUAAUAGUCUGCAUGCCGCCGGGCGCCAUGCCUGCAGGUCGACUCUAGAAAACAUG”, the binding signal was 3.05 log2 enrichment (interaction score) in assay [5], 1.06 log2 enrichment (interaction score) in assay [6] and 4.83 log2 enrichment (interaction score) in assay [7].
As for “GGCUAGAACUAGUGGAUCCCCCGGCGCCCGGCGGCUCGAGCCCGGGUAAGUGUAAAGAGUCUGCAUGCCGCCGGGCGCCAUGCCUGCAGGUCGACUCUAGAAAACAUG”, in assay [8], the binding signal was 3.28 log2 enrichment (interaction score).
With “GGCUAGAACUAGUGGAUCCCCCGGCGCCCGGCGGCUCGAGCCCGGGUAAGUGUAAAUUGUCUGCAUGCCGCCGGGCGCCAUGCCUGCAGGUCGACUCUAGAAAACAUG”, in assay [9], the binding signal was 3.11 log2 enrichment (interaction score).
As for “GGCUAGAACUAGUGGAUCCCCCGGCGCCCGGCGGCUCGAGCCCGGGUAAGUGUAAAUCGUCUGCAUGCCGCCGGGCGCCAUGCCUGCAGGUCGACUCUAGAAAACAUG”, in assay [9], the binding signal was 0.54 log2 enrichment (interaction score).
Regarding “GGCUAGAACUAGUGGAUCCCCCGGCGCCCGGCGGCUCGAGCCCGGGUAAGCGUAAAUAGUCUGCAUGCCGCCGGGCGCCAUGCCUGCAGGUCGACUCUAGAAAACAUG”, in assay [10], the binding signal was 4.92 log2 enrichment (interaction score).
“GGCUAGAACUAGUGGAUCCCCCGGCGCCCGGCGGCUCGAGCCCGGGUAAGUGUACAUAGUCUGCAUGCCGCCGGGCGCCAUGCCUGCAGGUCGACUCUAGAAAACAUG”: the binding signal in assay [11] is 1.24 log2 enrichment (interaction score).
Regarding “GGCUAGAACUAGUGGAUCCCCCGGCGCCCGGCGGCUCGAGCCCGGGUAAGUGUAAUUAGUCUGCAUGCCGCCGGGCGCCAUGCCUGCAGGUCGACUCUAGAAAACAUG”, the binding signal in [12] was 5.26 log2 enrichment (interaction score); in assay [13], 2.07 log2 enrichment (interaction score); in assay [14] it was 2.38 log2 enrichment (interaction score).
Regarding “GGCUAGAACUAGUGGAUCCCCCGGCGCCCGGCGGCUCGAGCCCGGGUAAGUUUAAAUAGUCUGCAUGCCGCCGGGCGCCAUGCCUGCAGGUCGACUCUAGAAAACAUG”, the binding signal in [4] is 3.81 log2 enrichment (interaction score).
In the case of “GGCUAGAACUAGUGGAUCCCCCGGCGCCCGGCGGCUCGAGCCCGGGUAAGUGUCAAUAGUCUGCAUGCCGCCGGGCGCCAUGCCUGCAGGUCGACUCUAGAAAACAUG”, the figures for the binding signal in assay [15], in [16] and in assay [6] were 2.31 log2 enrichment (interaction score), 4.41 log2 enrichment (interaction score) and 2.68 log2 enrichment (interaction score), respectively.
For the sequence “GGCUAGAACUAGUGGAUCCCCCGGCGCCCGGCGGCUCGAGCCCGGGUAAGUGUAAAUAGUCUGCAUGCCGCCGGGCGCCAUGCCUGCAGGUCGACUCUAGAAAACAUG”, the binding signal is 4.55 log2 enrichment (interaction score) in assay [12]; 2.15 log2 enrichment (interaction score) in assay [13]; 7.43 log2 enrichment (interaction score) in assay [17]; 6.42 log2 enrichment (interaction score) in assay [3]; 3.95 log2 enrichment (interaction score) in [11]; 5.89 log2 enrichment (interaction score) in assay [1]. In addition, the binding signal is 2.46 log2 enrichment (interaction score) in assay [18], 4.33 log2 enrichment (interaction score) in assay [19] and 2.11 log2 enrichment (interaction score) in assay [20].

The values are drawn from PMC8384837, “Expanding the binding specificity for RNA recognition by a PUF domain”.
